# Test results from PubChem BioAssay.
# Active and inactive are the calls of the source.
# Tests used:
# [1] = small molecules captured by biotinylated probe aFSTL3 – biochemical, small-molecule microarray, fluorescence 635/667, stem cell growth factor project, primary screen (AID 1064); conditions: higher = more signal;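 also: measures binding of the biotinylated anti-FSTL3 antibody to printed compounds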
# [2] = binders from COS7 lysate, DM2A8 probe, primary screen, torsin A project, cell lysate, small-molecule microarray, fluorescence 635/667 (AID 1065); conditions: higher = more signal, COS7 lysate expressing mutant human TOR1A
# [3] = small molecules captured by biotinylated probe aFGF2 – biochemical, small-molecule microarray, fluorescence 635/667, stem cell growth factor project, primary screen (AID 1067); conditions: higher = more signal;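 also: measures binding of biotinylated aFGF2 protein to printed compounds on slides; z-score merges feature fluorescence and signal-to-noise across triplicate slides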
# [4] = small molecules captured by biotinylated probe aFGF10 – biochemical, small-molecule microarray, fluorescence 635/667, stem cell growth factor project, primary screen (AID 1071); conditions: higher = more signal;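 also: score merges 667 nm spot intensity and signal to noise from triplicate slides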
# [5] = biological target: Neurogenic locus notch homolog protein 2 (Homo sapiens) (UniProt Q04721); test: small molecules binding Notch2 protein – biochemical, small-molecule microarray, 635 nm fluorescence, stem cell growth factors, primary screen (AID 1073); conditions: higher = more signal
# [6] = biological target: Pro-neuregulin-1, membrane-bound isoform (Homo sapiens) (UniProt Q02297); test: small molecules binding neuregulin-1 protein – biochemical, small-molecule microarray, fluorescence 635/667, psychiatric disease protein project, primary screen (AID 1075); conditions: NRG1 binding, 635 nm fluorescence, higher = more signal;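 also: score combines 667 nm spot fluorescence with signal to noise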
# [7] = tested on: Neuregulin-1 EGF-like domain; test: small molecules binding NRG1 EGF domain – biochemical, small-molecule microarray, 635 nm fluorescence, primary screen (AID 1081); conditions: higher = more signal;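 also: binding of the protein to compounds printed on small-molecule microarray slides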
# [8] = FRG1 expression reporter modulators in myotubes – cell-based, C2C12 myotubes, firefly/Renilla luciferase, luminescence, FRG1 inhibition for FSHD, primary screen (AID 1084); conditions: FRG1 promoter luciferase, higher = more signal, called active from +8 up or from −8 down
# [9] = small molecules captured by biotinylated probe aFST – biochemical, small-molecule microarray, fluorescence 635/667, stem cell growth factor project, primary screen (AID 1086); conditions: higher = more signal;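 also: score merges 667 nm fluorescence with signal-to-noise of each printed compound spot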
# [10] = binders of probe aHhip on microarray, primary screen, stem cell growth factor project, biochemical, small-molecule microarray, fluorescence 635/667 (AID 1087); conditions: higher = more signal;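 also: score merges spot fluorescence at 667nm with spot signal to noise ratio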
# [11] = tested on: PRMT1 (protein arginine N-methyltransferase 1); test: small molecules binding arginine methyltransferase PRMT1 – biochemical, small-molecule microarray, 635 nm fluorescence, primary screen (AID 1088); conditions: higher = more signal;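 also: binding of Prmt1 protein to compounds spotted on small-molecule microarray slides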
# [12] = growth effects on S. cerevisiae YJM789 – YJM789 clinical isolate, OD600, 24 h, basal, primary screen (AID 1089); conditions: higher = more signal, called active from +8 up or from −8 down;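 also: growth of clinical yeast isolate S. cerevisiae YJM 789 seeded 1000 cells per well; test concentration not given here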
# [13] = S. pombe growth modifiers, basal conditions – strain 972, OD600, 24 h, no modulator, primary screen (AID 1090);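 also: basal condition with compound alone and no growth modifier present; test concentration not given here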; conditions: S. pombe 972 growth, higher = more signal, called active from +8 up or from −8 down
# [14] = budding yeast growth modifiers under rapamycin – strain BY4716, OD600, 96 h, primary screen (AID 1091); also: test concentration not given here; conditions: S. cerevisiae BY4716 + rapamycin, higher = more signal, called active from +8 up or from −8 down
# [15] = biological target: Torsin-1A-interacting protein 2 (Homo sapiens) (UniProt Q8NFQ8); test: small molecules binding lysate-expressed LULL1 – cell lysate, human LULL1 lysate, 635/667 nm fluorescence, primary screen (AID 1092); conditions: small-molecule microarray, hLULL1 lysate binding, 635 nm fluorescence; higher = more signal;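 also: probe is lysate of COS7 cells overexpressing human LULL1; score merges per-feature 667 nm fluorescence with signal-to-noise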
# [16] = optical density change of DRC41 E. coli – strain DRC41, OD650, 24 h, E. coli filamentation project, primary screen (AID 1093);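 also: MC1000 strain lacking acrAB efflux and sulA so SOS filamentation is blocked; test concentration not given here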; conditions: E. coli DRC41 growth, higher = more signal, called active from +8 up or from −8 down
# [17] = probe aLefty2 binding to arrayed compounds – biochemical, biotinylated probe, 635/667 nm fluorescence, primary screen (AID 1094); conditions: small-molecule microarray, higher = more signal;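 also: score merges spot fluorescence near 667 nm with spot signal-to-noise ratio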
# [18] = tested on: Noggin (protein binding on small-molecule microarray); test: small molecules binding Noggin protein – biochemical, 635/667 nm fluorescence, primary screen (AID 1095); conditions: 635 nm fluorescence, higher = more signal;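 also: score merges 667 nm feature fluorescence with signal to noise over triplicate slides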
# [19] = biological target: Neurogenic locus notch homolog protein 3 (Homo sapiens) (UniProt Q9UM47); test: small molecules binding NOTCH3 protein – biochemical, 635/667 nm fluorescence, primary screen (AID 1096); conditions: small-molecule microarray, 635 nm fluorescence, higher = more signal
# [20] = probe aEGFR binding to arrayed compounds – biochemical, biotinylated probe, 635/667 nm fluorescence, primary screen (AID 1097); conditions: small-molecule microarray, higher = more signal;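 also: probe is a biotinylated anti-EGFR antibody binding compounds printed on slides; score combines fluorescence near 667 nm and signal to noise of each spot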
# Chain of Torsin-1A-interacting protein 2 (Homo sapiens) (Q8NFQ8 whole entry, looked up): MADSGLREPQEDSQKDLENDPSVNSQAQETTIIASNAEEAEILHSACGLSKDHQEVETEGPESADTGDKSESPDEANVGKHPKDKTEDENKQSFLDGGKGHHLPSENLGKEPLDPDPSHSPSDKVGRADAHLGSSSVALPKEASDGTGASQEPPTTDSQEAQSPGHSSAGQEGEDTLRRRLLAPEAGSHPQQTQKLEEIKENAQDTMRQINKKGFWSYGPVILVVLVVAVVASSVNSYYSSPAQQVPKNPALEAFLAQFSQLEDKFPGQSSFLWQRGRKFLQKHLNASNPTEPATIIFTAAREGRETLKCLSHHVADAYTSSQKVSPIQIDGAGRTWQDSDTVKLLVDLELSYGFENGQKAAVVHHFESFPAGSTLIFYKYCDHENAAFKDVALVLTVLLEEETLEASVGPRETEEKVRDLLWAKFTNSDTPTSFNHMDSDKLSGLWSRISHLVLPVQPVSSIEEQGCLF
# Chain of Neurogenic locus notch homolog protein 2 (Homo sapiens) (Q04721 whole entry, looked up, canonical isoform): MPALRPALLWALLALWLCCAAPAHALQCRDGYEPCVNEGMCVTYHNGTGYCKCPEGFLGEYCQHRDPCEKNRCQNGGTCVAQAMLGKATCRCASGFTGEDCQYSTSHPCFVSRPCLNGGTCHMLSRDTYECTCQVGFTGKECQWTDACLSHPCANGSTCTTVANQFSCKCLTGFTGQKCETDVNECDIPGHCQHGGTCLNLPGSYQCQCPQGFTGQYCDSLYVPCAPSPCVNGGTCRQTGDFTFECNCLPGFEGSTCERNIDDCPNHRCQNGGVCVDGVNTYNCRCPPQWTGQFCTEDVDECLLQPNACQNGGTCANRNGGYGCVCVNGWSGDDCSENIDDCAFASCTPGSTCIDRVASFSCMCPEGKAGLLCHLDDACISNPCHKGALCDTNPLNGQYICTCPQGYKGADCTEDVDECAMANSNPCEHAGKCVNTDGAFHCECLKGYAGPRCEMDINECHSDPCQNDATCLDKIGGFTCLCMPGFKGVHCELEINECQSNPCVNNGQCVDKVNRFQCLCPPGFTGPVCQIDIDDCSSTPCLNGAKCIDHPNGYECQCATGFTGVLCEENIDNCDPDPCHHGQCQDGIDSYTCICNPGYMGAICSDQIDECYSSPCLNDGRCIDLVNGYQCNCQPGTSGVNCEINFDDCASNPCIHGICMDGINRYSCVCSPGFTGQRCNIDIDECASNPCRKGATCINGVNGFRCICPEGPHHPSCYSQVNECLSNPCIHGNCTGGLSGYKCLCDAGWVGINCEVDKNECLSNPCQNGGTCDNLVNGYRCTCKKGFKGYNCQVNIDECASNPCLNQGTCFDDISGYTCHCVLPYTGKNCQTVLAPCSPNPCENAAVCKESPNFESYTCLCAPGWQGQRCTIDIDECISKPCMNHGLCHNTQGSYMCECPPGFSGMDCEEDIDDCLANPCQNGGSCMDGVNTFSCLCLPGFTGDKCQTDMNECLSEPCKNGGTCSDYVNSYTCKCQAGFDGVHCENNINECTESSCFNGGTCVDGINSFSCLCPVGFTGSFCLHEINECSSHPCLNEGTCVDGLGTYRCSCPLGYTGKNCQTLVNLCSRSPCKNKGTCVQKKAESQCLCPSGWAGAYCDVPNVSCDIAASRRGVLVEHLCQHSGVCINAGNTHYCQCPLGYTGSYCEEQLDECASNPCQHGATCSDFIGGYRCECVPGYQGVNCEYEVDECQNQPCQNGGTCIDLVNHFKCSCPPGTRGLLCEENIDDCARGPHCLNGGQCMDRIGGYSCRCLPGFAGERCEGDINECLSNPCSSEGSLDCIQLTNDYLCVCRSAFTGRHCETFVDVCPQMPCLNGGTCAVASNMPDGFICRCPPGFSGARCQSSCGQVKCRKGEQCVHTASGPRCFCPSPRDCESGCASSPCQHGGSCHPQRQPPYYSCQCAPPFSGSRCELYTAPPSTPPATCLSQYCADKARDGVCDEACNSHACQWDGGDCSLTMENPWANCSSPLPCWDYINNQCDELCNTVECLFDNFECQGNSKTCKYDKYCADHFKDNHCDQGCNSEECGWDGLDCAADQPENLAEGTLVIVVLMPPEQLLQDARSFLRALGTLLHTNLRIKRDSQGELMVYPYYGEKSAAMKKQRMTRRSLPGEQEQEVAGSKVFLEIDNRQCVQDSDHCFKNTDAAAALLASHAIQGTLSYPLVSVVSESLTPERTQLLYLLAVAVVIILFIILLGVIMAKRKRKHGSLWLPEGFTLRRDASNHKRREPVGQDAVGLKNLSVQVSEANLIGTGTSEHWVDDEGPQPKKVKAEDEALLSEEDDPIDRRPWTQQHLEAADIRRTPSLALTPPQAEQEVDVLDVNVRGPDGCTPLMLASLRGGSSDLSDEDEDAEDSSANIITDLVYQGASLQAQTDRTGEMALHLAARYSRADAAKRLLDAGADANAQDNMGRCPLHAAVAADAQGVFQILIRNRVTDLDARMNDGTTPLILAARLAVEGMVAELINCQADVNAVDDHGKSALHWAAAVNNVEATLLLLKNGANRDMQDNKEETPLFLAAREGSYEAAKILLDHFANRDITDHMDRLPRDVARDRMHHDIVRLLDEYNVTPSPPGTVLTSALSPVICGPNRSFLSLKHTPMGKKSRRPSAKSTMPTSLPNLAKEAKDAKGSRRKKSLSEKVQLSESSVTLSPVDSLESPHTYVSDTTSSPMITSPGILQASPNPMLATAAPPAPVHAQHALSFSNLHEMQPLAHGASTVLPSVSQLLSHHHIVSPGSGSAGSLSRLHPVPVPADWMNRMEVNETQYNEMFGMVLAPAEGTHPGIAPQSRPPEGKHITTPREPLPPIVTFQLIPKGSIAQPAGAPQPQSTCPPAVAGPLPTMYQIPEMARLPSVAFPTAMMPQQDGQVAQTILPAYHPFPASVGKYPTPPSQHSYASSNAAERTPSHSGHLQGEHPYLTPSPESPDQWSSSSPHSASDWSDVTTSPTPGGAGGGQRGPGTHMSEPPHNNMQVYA
# Chain of Pro-neuregulin-1, membrane-bound isoform (Homo sapiens) (Q02297 whole entry, looked up, the tested form may be a part, canonical isoform): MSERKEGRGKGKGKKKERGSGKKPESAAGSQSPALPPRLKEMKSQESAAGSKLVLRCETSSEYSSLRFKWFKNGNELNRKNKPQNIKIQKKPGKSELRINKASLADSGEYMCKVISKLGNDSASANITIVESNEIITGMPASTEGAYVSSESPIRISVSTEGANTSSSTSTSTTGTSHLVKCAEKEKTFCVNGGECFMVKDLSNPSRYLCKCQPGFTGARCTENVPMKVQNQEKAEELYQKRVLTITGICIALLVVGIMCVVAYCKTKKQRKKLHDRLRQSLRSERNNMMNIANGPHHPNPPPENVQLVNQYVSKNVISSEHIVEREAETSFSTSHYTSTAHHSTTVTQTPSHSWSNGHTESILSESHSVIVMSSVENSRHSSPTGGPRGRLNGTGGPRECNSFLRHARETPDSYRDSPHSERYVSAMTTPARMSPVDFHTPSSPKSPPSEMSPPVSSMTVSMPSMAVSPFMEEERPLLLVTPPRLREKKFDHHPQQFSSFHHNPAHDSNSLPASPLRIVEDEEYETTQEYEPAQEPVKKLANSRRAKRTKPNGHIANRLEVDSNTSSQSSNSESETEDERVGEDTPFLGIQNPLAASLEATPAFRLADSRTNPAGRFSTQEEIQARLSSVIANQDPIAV
Structure (SMILES),composite z-score [1],composite z-score [2],composite z-score [3],composite z-score [4],composite z-score [5],composite z-score [6],composite z-score [7],z-score [8],composite z-score [9],composite z-score [10],composite z-score [11],z-score [12],z-score [13],z-score [14],composite z-score [15],z-score [16],composite z-score [17],composite z-score [18],composite z-score [19],composite z-score [20]
O=C1[C@H]2C=C(Br)[C@H](C[C@@H]2c2ccccc2)[C@@]12CO2,-0.357,0.324,-0.0265,0.328,0.299,-0.406,0.57,1.36 (inactive),0.0322,-0.0645,0.366,-0.703 (inactive),-14.7 (active),-0.973 (inactive),0.328,-0.779 (inactive),-0.172,1.36,0.412,-0.156
Cc1ccc(C(C)CC(O)C2C=CC3C(=O)N(C)C(=O)C3N2NC(=O)OC(C)(C)C)o1 (stereo not given),-0.112,0.6,0.239,0.687,0.868,1.67,0.883,0.385 (inactive),0.889,-0.27,1.42,0.309 (inactive),-0.63 (inactive),0.101 (inactive),3,-0.615 (inactive),0.0682,0.68,1.06,0.0681
O=C1OCCC/C=C\[C@H]2OC34C=CCN(c5ccc6ccccc6c5)C(=O)[C@H]3N(CCCCCCO)C(=O)[C@@H]4C12 (stereo not given in full),0.221,-0.295,-0.0824,-0.648,-1.15,-0.177,1.25,-0.824 (inactive),-0.307,-0.0239,0.0502,-1.96 (inactive),-1.15 (inactive),-0.533 (inactive),0.132,1.1 (inactive),-0.25,-0.695,0.086,-0.0597
COCCOC(=O)N1C(=O)[C@@]2(c3cc(C#Cc4ccc(OC)cc4)ccc31)[C@H](c1ccccc1OCCO)N1[C@H](c3ccccc3)[C@H](c3ccccc3)OC(=O)[C@H]1[C@@H]2C(=O)N1CCN(c2ncccn2)CC1,-0.173,0.489,-0.0336,0.619,0.568,0.4,1.23,-1.23 (inactive),0.172,-0.0618,1.35,3.34 (inactive),1.95 (inactive),7.23 (inactive),2.22,0.579 (inactive),-0.115,0.936,0.836,-0.058
CC(C)(C)OC(=O)CC[C@]1(C(=O)NCC(O)CO)COC(c2ccc(OCCCO)cc2)=N1 (stereo not given in full),0.139,-0.382,-0.0551,-0.0211,1.13,1.97,1.21,0.555 (inactive),1.24,-0.0645,0.281,0.65 (inactive),1 (inactive),0.977 (inactive),3.71,-0.0576 (inactive),-0.12,-0.579,-0.0234,0.0287
CC(C)(C)C(=O)N[C@@H](c1ccc(Cl)cc1)[C@]1(C)C[C@H]1C1CCCCC1,1.05,0.845,0.282,0.57,1.51,2.09,1.19,-1.52 (inactive),1.47,0.0053,1.05,0.553 (inactive),0.613 (inactive),-0.104 (inactive),3.61,-0.21 (inactive),0.43,-0.486,1.05,0.106
CCCCN1CC=CC23O[C@@H]4/C=C\CCC(C)OC(=O)C4[C@H]2C(=O)N(CCCCCO)[C@@H]3C1=O (stereo not given in full),0.141,-0.421,-0.132,-1.16,-0.784,0.768,0.178,0.464 (inactive),-0.526,-0.0994,0.445,-0.402 (inactive),-0.831 (inactive),-0.868 (inactive),1.72,0.0029 (inactive),-0.205,-0.976,-0.292,-0.227
CC(C)C[C@H]1NC(=O)[C@@]23C(=O)N[C@@H](Cc4ccccc4)C2[C@H](C)[C@@]2(C)O[C@H]2C3/C=C/C/C=C\CNC(=O)[C@H](Cc2ccccc2)NC1=O (stereo not given in full),-0.404,0.443,-0.0973,0.307,0.349,1.04,0.976,0.688 (inactive),0.146,-0.0994,1.14,0.871 (inactive),-0.388 (inactive),-0.332 (inactive),1.13,0.11 (inactive),-0.157,1.39,0.937,-0.156
COCCOC(=O)N1C(=O)[C@@]2(c3cc(C#CC4=CCCCC4)ccc31)[C@H](c1ccc(O)cc1)N1[C@H](c3ccccc3)[C@H](c3ccccc3)OC(=O)[C@H]1[C@@H]2C(N)=O,-0.456,0.185,-0.0899,0.54,0.592,0.324,0.978,0.189 (inactive),0.327,0.154,1.56,0.893 (inactive),0.358 (inactive),0.918 (inactive),1.84,-0.603 (inactive),-0.388,1.63,1.1,-0.11
C=CCNC(=O)[C@H]1[C@@H]2C(=O)O[C@@H](c3ccccc3)[C@@H](c3ccccc3)N2[C@@H](c2ccc(OCCO)cc2)[C@]12C(=O)N(C(=O)OCCOC)c1ccccc12,-0.268,0.847,0.0732,0.591,1.45,1.53,1.38,-2.56 (inactive),0.854,0.251,1.54,2.07 (inactive),0.0313 (inactive),4.62 (inactive),3.07,0.909 (inactive),0.0316,1.09,1.04,0.107
